# Laboratory results: PubChem BioAssay (NCI)
# This is part of a sample that, as a whole, favours compounds with a hit. Of some 83,000 tested, about 20% had one in any assay.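 Treatment: one concentration, 48 hours, 96-well format. Scoring: percent growth, with anything below 10 considered active.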 Unmarked numbers belong to inactive results. Activity calls are given as the source filed them.
# Key:
# Test in all cases: NCI-60 one-dose screen, 48 h (100 = growth as untreated, 0 = no growth, -100 = all killed)
# HT29 colon = test system: HT29 colon
# SNB-75 CNS = details: 10 µM unless noted
# SNB-19 CNS = test system: SNB-19 CNS
# U251 CNS = test system: U251 CNS
# PC-3 prostate = test system: PC-3 prostate
# SK-MEL-5 melanoma = test system: SK-MEL-5 melanoma
# LOX IMVI melanoma = test system: LOX IMVI melanoma
# SK-MEL-2 melanoma = test system: SK-MEL-2 melanoma
# EKVX NSCLC = test system: EKVX NSCLC
# SN12C renal = test system: SN12C renal
# UO-31 renal = test system: UO-31 renal
# ACHN renal = test system: ACHN renal
# CAKI-1 renal = test system: CAKI-1 renal
# A498 renal = test system: A498 renal
# HL-60(TB) leukemia = test system: HL-60(TB) leukemia
# CCRF-CEM leukemia = test system: CCRF-CEM leukemia
# MOLT-4 leukemia = test system: MOLT-4 leukemia
# SR leukemia = test system: SR leukemia
# RPMI-8226 leukemia = test system: RPMI-8226 leukemia
# OVCAR-8 ovarian = test system: OVCAR-8 ovarian
compound,measurement,setting,value
S=C(SSC(=S)N1CCCCC1)N1CCCCC1,growth,HT29 colon; 10 µM,104%
same,growth,HT29 colon; 100 µM,-61.4% (active)
same,growth,SNB-75 CNS,50.5% [100 µM]
same,growth,SNB-19 CNS; 10 µM,92.8%
same,growth,SNB-19 CNS; 100 µM,56.5%
same,growth,U251 CNS; 10 µM,88%
same,growth,U251 CNS; 100 µM,-43.7% (active)
same,growth,PC-3 prostate; 10 µM,83.6%
same,growth,PC-3 prostate; 100 µM,18%
same,growth,SK-MEL-5 melanoma; 10 µM,93.9%
same,growth,SK-MEL-5 melanoma; 100 µM,-18% (active)
same,growth,LOX IMVI melanoma; 10 µM,87.1%
same,growth,LOX IMVI melanoma; 100 µM,-45.9% (active)
same,growth,SK-MEL-2 melanoma; 10 µM,102%
same,growth,SK-MEL-2 melanoma; 100 µM,2.78% (active)
same,growth,EKVX NSCLC; 10 µM,104%
same,growth,EKVX NSCLC; 100 µM,-23.3% (active)
same,growth,SN12C renal; 10 µM,96.1%
same,growth,SN12C renal; 100 µM,-42.3% (active)
same,growth,UO-31 renal; 10 µM,102%
same,growth,UO-31 renal; 100 µM,-12.3% (active)
same,growth,ACHN renal; 10 µM,106%
same,growth,ACHN renal; 100 µM,-51% (active)
same,growth,CAKI-1 renal; 10 µM,95.6%
same,growth,CAKI-1 renal; 100 µM,-77.7% (active)
same,growth,A498 renal; 10 µM,105%
same,growth,A498 renal; 100 µM,72.4%
same,growth,HL-60(TB) leukemia; 10 µM,86.4%
same,growth,HL-60(TB) leukemia; 100 µM,14.7%
same,growth,CCRF-CEM leukemia; 10 µM,91.1%
same,growth,CCRF-CEM leukemia; 100 µM,-38.1% (active)
same,growth,MOLT-4 leukemia; 10 µM,85%
same,growth,MOLT-4 leukemia; 100 µM,0.424% (active)
same,growth,SR leukemia; 10 µM,86.2%
same,growth,SR leukemia; 100 µM,-8.68% (active)
same,growth,RPMI-8226 leukemia; 10 µM,105%
same,growth,RPMI-8226 leukemia; 100 µM,-44.7% (active)
same,growth,OVCAR-8 ovarian; 10 µM,92.4%
same,growth,OVCAR-8 ovarian; 100 µM,-43.4% (active)
CC[n+]1c(-c2ccccc2)c2cc(N)ccc2c2ccc(N)cc21,growth,HT29 colon; 10 µM unless noted,9.77% (active)
same,growth,SNB-75 CNS,-88.5% (active)
same,growth,SNB-19 CNS; 10 µM unless noted,-5.17% (active)
same,growth,U251 CNS; 10 µM unless noted,-2.55% (active)
same,growth,PC-3 prostate; 10 µM unless noted,20.9%
same,growth,LOX IMVI melanoma; 10 µM unless noted,13.5%
same,growth,SK-MEL-2 melanoma; 10 µM unless noted,-60.1% (active)
same,growth,EKVX NSCLC; 10 µM unless noted,1.88% (active)
same,growth,SN12C renal; 10 µM unless noted,-16.5% (active)
same,growth,UO-31 renal; 10 µM unless noted,63.5%
same,growth,ACHN renal; 10 µM unless noted,54.4%
same,growth,CAKI-1 renal; 10 µM unless noted,81%
same,growth,A498 renal; 10 µM unless noted,60.4%
same,growth,HL-60(TB) leukemia; 10 µM unless noted,23.7%
same,growth,CCRF-CEM leukemia; 10 µM unless noted,27.5%
same,growth,MOLT-4 leukemia; 10 µM unless noted,23.7%
same,growth,RPMI-8226 leukemia; 10 µM unless noted,7.63% (active)
same,growth,OVCAR-8 ovarian; 10 µM,18.6%
Oc1cc[c]([Hg][Cl])cc1,growth,HT29 colon; 10 µM unless noted,100%
same,growth,SNB-75 CNS,92.3%
same,growth,SNB-19 CNS; 10 µM unless noted,100%
same,growth,U251 CNS; 10 µM unless noted,85.9%
same,growth,PC-3 prostate; 10 µM unless noted,99.7%
same,growth,SK-MEL-5 melanoma; 10 µM unless noted,74.5%
same,growth,LOX IMVI melanoma; 10 µM unless noted,71.3%
same,growth,SK-MEL-2 melanoma; 10 µM unless noted,70.2%
same,growth,SN12C renal; 10 µM unless noted,98.9%
same,growth,UO-31 renal; 10 µM unless noted,100%
same,growth,ACHN renal; 10 µM unless noted,99%
same,growth,CAKI-1 renal; 10 µM unless noted,110%
same,growth,A498 renal; 10 µM unless noted,107%
same,growth,HL-60(TB) leukemia; 10 µM unless noted,102%
same,growth,CCRF-CEM leukemia; 10 µM unless noted,55.2%
same,growth,MOLT-4 leukemia; 10 µM unless noted,65.2%
same,growth,SR leukemia; 10 µM unless noted,38.2%
same,growth,RPMI-8226 leukemia; 10 µM unless noted,91.2%
same,growth,OVCAR-8 ovarian; 10 µM,105%
CCOC(=O)C(NC(=O)C(Cc1ccc(N(CCCl)CCCl)cc1)NC(C)=O)C(C)C (stereo not given),growth,HT29 colon; 10 µM unless noted,67.1%
same,growth,SNB-75 CNS,85.9%
same,growth,SNB-19 CNS; 10 µM unless noted,90.6%
same,growth,U251 CNS; 10 µM unless noted,73.7%
same,growth,PC-3 prostate; 10 µM unless noted,67.4%
same,growth,SK-MEL-5 melanoma; 10 µM unless noted,97.7%
same,growth,LOX IMVI melanoma; 10 µM unless noted,66.1%
same,growth,SK-MEL-2 melanoma; 10 µM unless noted,92.7%
same,growth,EKVX NSCLC; 10 µM unless noted,97.6%
same,growth,SN12C renal; 10 µM unless noted,76.2%
same,growth,UO-31 renal; 10 µM unless noted,82.5%
same,growth,ACHN renal; 10 µM unless noted,42.7%
same,growth,CAKI-1 renal; 10 µM unless noted,40.8%
same,growth,A498 renal; 10 µM unless noted,107%
same,growth,HL-60(TB) leukemia; 10 µM unless noted,44.9%
same,growth,CCRF-CEM leukemia; 10 µM unless noted,71.7%
same,growth,MOLT-4 leukemia; 10 µM unless noted,56.6%
same,growth,SR leukemia; 10 µM unless noted,28.2%
same,growth,RPMI-8226 leukemia; 10 µM unless noted,85.1%
same,growth,OVCAR-8 ovarian; 10 µM,83.1%
COC1=C(C)C(=O)C2=C(C1=O)C(CO)N1C(C#N)C3CC4C(C1C2N1CCOC41)N3C (stereo not given),growth,HT29 colon; 10 µM unless noted,-47.7% (active)
same,growth,SNB-19 CNS; 10 µM unless noted,8.12% (active)
same,growth,U251 CNS; 10 µM unless noted,-9.96% (active)
same,growth,PC-3 prostate; 10 µM unless noted,-40.2% (active)
same,growth,SK-MEL-5 melanoma; 10 µM unless noted,-90.1% (active)
same,growth,LOX IMVI melanoma; 10 µM unless noted,-21.2% (active)
same,growth,SK-MEL-2 melanoma; 10 µM unless noted,-58.4% (active)
same,growth,EKVX NSCLC; 10 µM unless noted,0.181% (active)
same,growth,SN12C renal; 10 µM unless noted,19.8%
same,growth,ACHN renal; 10 µM unless noted,-9.01% (active)
same,growth,CAKI-1 renal; 10 µM unless noted,-23.1% (active)
same,growth,A498 renal; 10 µM unless noted,-67.7% (active)
same,growth,HL-60(TB) leukemia; 10 µM unless noted,-33.9% (active)
same,growth,CCRF-CEM leukemia; 10 µM unless noted,-37.8% (active)
same,growth,MOLT-4 leukemia; 10 µM unless noted,-2.61% (active)
same,growth,SR leukemia; 10 µM unless noted,-19.5% (active)
same,growth,RPMI-8226 leukemia; 10 µM unless noted,-41.3% (active)
CCC(=O)OC1CCn2c1nc1c2C(=O)C(C)=C(N2CC2)C1=O (stereo not given),growth,HT29 colon; 10 µM unless noted,7.71% (active)
same,growth,SNB-75 CNS,-87% (active)
same,growth,SNB-19 CNS; 10 µM unless noted,1.12% (active)
same,growth,U251 CNS; 10 µM unless noted,-24.2% (active)
same,growth,PC-3 prostate; 10 µM unless noted,8.58% (active)
same,growth,SK-MEL-5 melanoma; 10 µM unless noted,-98% (active)
same,growth,LOX IMVI melanoma; 10 µM unless noted,-75.7% (active)
same,growth,SK-MEL-2 melanoma; 10 µM unless noted,-43.9% (active)
same,growth,EKVX NSCLC; 10 µM unless noted,8.46% (active)
same,growth,SN12C renal; 10 µM unless noted,-43.9% (active)
same,growth,UO-31 renal; 10 µM unless noted,-9.18% (active)
same,growth,ACHN renal; 10 µM unless noted,-25.3% (active)
same,growth,CAKI-1 renal; 10 µM unless noted,-8.28% (active)
same,growth,A498 renal; 10 µM unless noted,-77.6% (active)
same,growth,HL-60(TB) leukemia; 10 µM unless noted,10.4%
same,growth,CCRF-CEM leukemia; 10 µM unless noted,70.4%
same,growth,MOLT-4 leukemia; 10 µM unless noted,70.5%
same,growth,SR leukemia; 10 µM unless noted,1.48% (active)
same,growth,RPMI-8226 leukemia; 10 µM unless noted,2.94% (active)
same,growth,OVCAR-8 ovarian; 10 µM,3.32% (active)
Cc1ccc(C(=O)OC(C(=O)O)C(OC(=O)c2ccc(C)cc2)C(=O)O)cc1 (stereo not given) (tested in a mixture with another compound),growth,HT29 colon; 10 µM unless noted,23%
same,growth,SNB-75 CNS,55%
same,growth,U251 CNS; 10 µM unless noted,54.3%
same,growth,PC-3 prostate; 10 µM unless noted,29.4%
same,growth,SK-MEL-5 melanoma; 10 µM unless noted,14.7%
same,growth,LOX IMVI melanoma; 10 µM unless noted,56.2%
same,growth,SK-MEL-2 melanoma; 10 µM unless noted,77.1%
same,growth,EKVX NSCLC; 10 µM unless noted,32.7%
same,growth,SN12C renal; 10 µM unless noted,38.5%
same,growth,ACHN renal; 10 µM unless noted,66%
same,growth,CAKI-1 renal; 10 µM unless noted,50.7%
same,growth,A498 renal; 10 µM unless noted,77.7%
same,growth,HL-60(TB) leukemia; 10 µM unless noted,23.5%
same,growth,CCRF-CEM leukemia; 10 µM unless noted,23%
same,growth,MOLT-4 leukemia; 10 µM unless noted,35.9%
same,growth,RPMI-8226 leukemia; 10 µM unless noted,-3.01% (active)
same,growth,OVCAR-8 ovarian; 10 µM,61.4%
